Measurements published in PubChem BioAssay AID686979 (National Center for Advancing Translational Sciences (NCATS), 2013).
The whole screen tested about 420,000 compounds, of which about 50,000 (12%) were called active. Entries that show only a call come without a potency. Not shown: some 26% with an inconclusive outcome. Calls follow the shape of the dose curve; as a rule, active = well fitted inhibition curve with a large enough effect; inconclusive = small, poorly fitted or top-dose-only effect; inactive = flat fitted curve, though single readings scatter. Many of the other results were omitted from the sample, so actives are more common in it than they were.
Potency is read from the fitted curve at half-maximal effect.

Test: qHTS for Inhibitors of human tyrosyl-DNA phosphodiesterase 1 (TDP1): qHTS in cells in presence of CPT; also: nearly all actives have a fitted effect of over 55% in size
Conditions: chicken DT40 Tdp1-/-;hTDP1 cells + 20 nM CPT, ATP luminescence, 48 h; series mostly up to 46.2 µM
Procedure, shortened: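 Chicken DT40 Tdp1-/- cells complemented with human TDP1, 400 cells/well, exposed to compounds plus 20 nM camptothecin for at least 48 h at 37 C; viability read as ATP content by CellTiter-Glo luminescence.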
In the case of `COc1ccccc1C(=O)NC(CCSC)C(=O)NNC(=O)c1csc(N2CCOCC2)n1` (stereo not drawn), the Potency is reported as “inactive”.
For `COc1ccc(S(=O)(=O)N2CCCCC2)cc1C(=O)NC1CCS(=O)(=O)C1` (stereo not drawn), the Potency was “inactive”.
With `Nc1ccc(/C=C/c2ccnc3ccccc23)c([N+](=O)[O-])c1` the Potency was 11.2 µM (active).
In the case of `O=C(N/N=C\c1ccc(Br)cc1)c1ccc(Cn2cccn2)o1`, the Potency is reported as “inactive”.
For `COc1cccc(-c2nc3nc(C)cc(C)n3c2NC2CCCCC2)c1`, the Potency was 18.4 µM (active).
With `CC(=O)Nc1nc(C)c(-c2csc(Nc3ccc(S(N)(=O)=O)cc3)n2)s1` the Potency was “inactive”.
In the case of `Cc1cnc(C(=O)N2CCCC(N3CCN(c4ccccc4F)CC3)C2)cn1` (stereo not drawn), the Potency is reported as “inactive”.
In the case of `Brc1ccc(OCCn2ccnc2)cc1`, the Potency is reported as “inactive”.
With `Clc1ccc(Nc2ncnc3c2nnn3Cc2ccccc2)cc1` the Potency was “inactive”.
For `CCNC(=S)Nc1ccc(OC(F)(F)F)cc1`, the Potency was “inactive”.
With `O=C(NN=Cc1ccc(N2CCOCC2)cc1)c1cc2ccccc2cc1O` the Potency was “inactive”.
For `CC(C)(C)c1ccc(S(=O)(=O)N2CCN(C(=O)c3ccc4c(c3)C(=O)N(Cc3ccncc3)C4=O)CC2)cc1`, the Potency was “inactive”.
In the case of `COc1ccc(/C=N/NC(=O)c2ccncc2)cc1CN1CCCc2ccccc21`, the Potency is reported as “inactive”.
With `Cc1n[nH]c(C)c1S(=O)(=O)N1CCCC(C(=O)Nc2ccc(Br)cc2)C1` (stereo not drawn) the Potency was “inactive”.
In the case of `COc1ccc(-c2csc(NC3OC(=O)c4ccccc43)n2)cc1` (stereo not drawn), the Potency is reported as 11.6 µM (active).
In the case of `CCCc1ccc(C(=O)COC(=O)CN2C(=O)NC3(CCCCC3C)C2=O)cc1` (stereo not drawn), the Potency is reported as “inactive”.
With `COc1cccc(-n2c(=O)c3c(C)c(C(=O)N(C)C)sc3n(CC(=O)NCCc3ccc(OC)c(OC)c3)c2=O)c1` the Potency was “inactive”.
With `CCOc1ccc(NC(=O)CN(C)C(=O)c2cccc(S(=O)(=O)N3CCCC3)c2)cc1OCC` the Potency was “inactive”.
For `CCOC(=O)C1CCN(c2ncnc3c2oc2ccc(Br)cc23)CC1`, the Potency was “inactive”.
In the case of `O=C(CN1CCC(O)(c2ccccc2)CC1)Nc1ccc2c(c1)OCCO2`, the Potency is reported as “inactive”.
For `Cc1ccc(-n2nc(C)c(C(=O)O)c2-n2cccc2)cc1`, the Potency was “inactive”.
For `COc1cc2c(cc1OC)C(C(=O)Nc1cc(C)c(OC)c(C)c1)CC(=O)N2` (stereo not drawn), the Potency was “inactive”.
For `NS(=O)(=O)c1ccc(CCNC(=S)Nc2ccc(S(N)(=O)=O)cc2)cc1`, the Potency was “inactive”.
In the case of `COc1ccc(CCNc2nc(-c3ccc(Cl)cc3)cc(C(F)(F)F)n2)cc1OC`, the Potency is reported as 23.1 µM (active).
In the case of `COCCn1c(C)cc(C(=O)CSc2nc3ccccc3c(=O)n2C(C)COC)c1C` (stereo not drawn), the Potency is reported as 20.6 µM (active).
For `O=C(NCCCn1ccnc1)/C(=C\c1ccccc1F)NC(=O)c1ccccc1`, the Potency was “inactive”.
For `COc1ccc(Br)cc1CNC(=O)c1cc(=O)[nH]c2ccc(S(=O)(=O)N3CCCC3)cc12`, the Potency was “inactive”.
For `CCCCC(=O)NCc1ccc(F)cc1`, the Potency was “inactive”.
